HT1080NT lethal = kills 2HG-producing HT-1080-NT fibrosarcoma cells; HT-1080-NT fibrosarcoma viability, CellTiter-Glo ATP luminescence, 48 h; Potency, µM (doses to about 46.1 µM), for inactives: top-dose activity, negative = less viability, actives largely listed as cytotoxic; hit rate 1.6% among 360,000;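 note: NT is the 2HG producing partner of a matched IDH1 knockdown line; potency is the fitted concentration of half-maximal effect; 0% = DMSO-treated cells and -100% = media-only wells without cells; nearly all actives have a fitted effect of over 55% in size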
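750 cells/well, RPMI + 5% FBS; 2 h settle, compound pin-transfer, 48 h at 37 degrees C. CellTiter-Glo 10 min RT, luminescence. Normalized to DMSO and media-only wells.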
HT1080 IDH1KD tx = kills HT-1080 cells with IDH1 knockdown | HT-1080 IDH1 knockdown viability, ATP luminescence, 48 h | Potency, µM (titrated, usually from 46.1 µM), for inactives: at the highest dose activity, negative = toxicity, usual class: cytotoxic | hit rate 2% among 360,000 | AID 686971;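 note: potency is the fitted concentration of half-maximal effect; 0% = DMSO wells and -100% = cell-free medium wells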
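After a 2 h attachment period, IDH1KD HT-1080 cells took pin-transferred compound for 48 h at 37 °C; ATP-based luminescence after 10 min room-temperature reagent incubation reported viability.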
IL1B secr inh = blocks inflammasome-driven IL-1 beta release | hit rate 4.7% among 360,000 | activity change, % at 57.5 µM | THP-1 LPS/ATP IL-1B secretion, AlphaLISA, 16 h; hits give low values; in the data active = activity change below about -50%; inconclusive = mostly about -30% to -49%
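Secreted IL-1B measured by AlphaLISA bead assay after 16 h compound exposure of THP-1 cells; compounds (final up to 57.5 uM) added 1 h before LPS (250 ng/mL) and ATP (1.25 mM) stimulation; lower signal means less secretion.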
DT40 TDP1 CPT = DT40-hTDP1 cell growth loss with CPT; chicken DT40 Tdp1-/-;hTDP1 cells + 20 nM CPT, ATP luminescence, 48 h; hit rate 12% among 420,000; Potency, µM (highest dose often 46.2 µM), inactives show at the highest dose activity change, negative = growth inhibition, most hits filed as inhibitors; note: potency is the fitted concentration of half-maximal effect; nearly all actives have a fitted effect of over 55% in size
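Chicken DT40 Tdp1-/- cells stably complemented with human TDP1 were seeded at 400 cells/well in medium containing 20 nM camptothecin, exposed to pin-transferred compounds, and grown at 37 °C for at least 48 hr. Viability was read as ATP luminescence.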
DT40 TDP1 no CPT = qHTS for Inhibitors of human tyrosyl-DNA phosphodiesterase 1 (TDP1): qHTS in cells in absence of CPT; DT40 Tdp1-/- hTDP1 cells, no CPT, ATP luminescence, 48 h; Potency, µM (highest dose often 46.2 µM), without a hit: at the highest dose activity change, negative = growth inhibition, actives largely listed as inhibitors; hit rate 15% among 420,000; note: potency is the fitted concentration of half-maximal effect; nearly all actives have a fitted effect of over 55% in size
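Readout: luminescence from CellTiter-Glo after 30 min in the dark at RT. Cells: DT40 Tdp1-/- with stable hTDP1, 400/well. Exposure: compounds alone, ≥48 hr, 37 °C.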
Starred values were filed as active, the others as inactive; i = inactive; ? = inconclusive; . = no result shown. This is a sample that favours compounds with a hit; in the whole collection about 19% have one here. Unless noted, calls come from the whole dose curve; as a rule, active = well fitted curve in the direction sought with a large enough effect; inconclusive = small, poorly fitted or top-dose-only effect, or another doubt; inactive = no such curve, though single readings can be large; an effect the other way counts as inactive or inconclusive. Unless noted, % is set by controls: 0 for no effect and ±100 for the full control effect.

SMILES	HT1080NT lethal	HT1080 IDH1KD tx	IL1B secr inh	DT40 TDP1 CPT	DT40 TDP1 no CPT
CCOc1ccc(/C=C2\SC(=S)N(CCC(=O)N(CCO)c3ccccc3)C2=O)cc1	?	?	-80.6*	?	?
O=C1c2oc3ccccc3c(=O)c2C(c2ccccc2)N1Cc1ccc2c(c1)OCO2 (centres undefined)	.	.	.	-10.7%	-25.6%
O=C1C2C3C=CC(CO)(O3)C2C(=O)N1c1ccccc1-c1ccccc1 (centres undefined)	3.16µM*	1.58µM*	-82.5*	2.59µM*	4.11µM*
COC(=O)C(C)Sc1nnc2n(-c3cccc(C)c3)c(=O)c3c4c(sc3n12)CCCC4 (centres undefined)	-1.1%	1.6%	-21.8	?	?
O=C(c1cccs1)c1cn(CC(=O)N2CCc3ccccc3C2)c2ccccc12	-16.6%	?	-9.2	23.1µM*	?
O=C(NC(NNc1ccc([N+](=O)[O-])cc1)(C(F)(F)F)C(F)(F)F)c1ccc(Cl)cc1	-15.9%	?	?	?	29.1µM*
Fc1cc(F)cc(-c2oncc2-c2nnnn2-c2ccccc2)c1	-6.7%	0.8%	18.3	-13.2%	6.4%
COc1cc(C(=O)Nc2nnc(C3=COCCO3)o2)cc(OC)c1OC	9.7%	-3.8%	i	15.5%	3.9%
CN(Cc1cnccn1)C(=O)CC1C(=O)NCCN1Cc1c(F)cccc1Cl (centres undefined)	3.5%	5.4%	14.0	-3.1%	27.1%
C=CCNc1nc2c(c(=O)n(C)c(=O)n2C)n1CCCCCC	-1.3%	-10.5%	25.7	3.26µM*	1.64µM*
O=C(Nc1ccc(Cl)c(Cl)c1)Oc1ccc(NC(=O)c2ccco2)cc1	-18.5%	-23.5%	-88.2*	?	25.9µM*
CCC(C)NC(=O)CSc1ccc(S(=O)(=O)N2CCN(Cc3ccccc3)CC2)cn1 (centres undefined)	-6.9%	0.0%	-0.4	?	29.1µM*
COc1ccccc1Cc1nc2ccccc2nc1SCC(=O)NCc1ccc(F)cc1	.	.	.	-0.6%	-4.0%
Cc1ccc(Oc2ccc(C(F)(F)F)cc2[N+](=O)[O-])c([N+](=O)[O-])n1	10.3%	1.6%	?	-21.7%	-20.1%
CCOc1ccc(C(=O)Nc2ccc3oc(-c4ccc(C)cc4C)nc3c2)cc1Br	.	.	.	?	13µM*
CCOc1cc(Br)c(COc2ccc(C)nc2[N+](=O)[O-])cc1OCC	-15.6%	-28.8%	-4.1	?	?
COc1cccc(-c2cnc3c(NC=O)cc(-c4ccccc4)cn23)c1	5.8µM*	2.59µM*	88.6	5.17µM*	5.17µM*
COc1cc(S(=O)(=O)NCCc2ccc3c(c2)OCO3)ccc1-n1cnnn1	-18.8%	1.0%	15.5	-23.7%	-18.4%
CCc1ccc(-c2cn3c(n2)sc2cc(C(=O)NC4CCCCC4)ccc23)cc1	.	.	.	3.66µM*	6.51µM*
O=C(N/N=C/C=C/c1ccccc1)NC1CCCCC1	-4.1%	-5.3%	-23.3	18.4µM*	18.4µM*
CC(=O)Nc1ccc(S(=O)(=O)NC(CSc2ccc(C(=O)O)cc2[N+](=O)[O-])C(=O)O)cc1 (centres undefined)	12.6%	13.6%	-10.7	-1.4%	26.4%
COc1cc(OC)cc(C(=O)N2CCN(Cc3ccccc3Br)CC2)c1	6.8%	0.7%	-7.4	?	-26.9%
Cc1ccc(-n2nc(CO)c(C(=O)NCc3cccs3)n2)cc1	.	.	.	8.0%	1.0%
COc1ccc(C(=O)N(CN2CCCC2=O)c2ccc(C)cc2)cc1	-3.9%	-9.8%	22.4	?	14.6µM*
COc1cccc(NC(=O)COC(=O)CCC2CCCC2)c1	10.2%	0.4%	0.5	15.8%	-3.4%
SMILES	HT1080NT lethal	HT1080 IDH1KD tx	IL1B secr inh	DT40 TDP1 CPT	DT40 TDP1 no CPT
COc1cccc(N2CC(NC(=O)COc3ccccc3F)CC2=O)c1 (centres undefined)	.	.	.	-2.2%	-26.1%
Cc1ccccc1-c1nc(C(=O)NCC2CCCO2)cc2c1[nH]c1ccccc12 (centres undefined)	-18.6%	-4.4%	-51.4*	11.6µM*	18.4µM*
O=C(CSc1nnc(-c2ccccc2)n1Cc1ccccc1)NNC(=O)c1ccccc1O	-7.5%	-20.1%	10.0	16.4µM*	25.9µM*
CNc1nc(C)c(C(=O)OCc2ccccc2)s1	3.1%	0.3%	-10.8	-8.5%	-22.1%
COc1ccccc1NC(=O)Nc1ccc(Cc2ccncc2)cc1	-0.5%	-6.6%	-87.0*	7.8%	-2.9%
Cc1ccnc(NC(=O)c2oc3ccccc3c2C)c1	-26.3%	-22.3%	53.9	?	?
C=CCNc1nc(Nc2ccc(OC)cc2OC)nc(OCC)n1	-6.4%	-17.8%	5.7	16.4µM*	?
Cc1nn(-c2ccccc2)c2sc(C(=O)OCC(=O)N3CCCCC3)cc12	9.2%	5.0%	18.9	-13.2%	8.0%
O=C(Nc1cc(Sc2ccccn2)cc([N+](=O)[O-])c1)c1ccc([N+](=O)[O-])cc1	?	?	-75.7*	?	2.06µM*
CCc1ccc(C(O)(CC)C(CN2CCOCC2)c2ccccc2)cc1 (centres undefined)	?	-15.2%	-19.7	?	?
O=C(N/N=C/c1ccc(Cl)cc1Cl)c1n[nH]c2c1CCCC2	8.2µM*	6.51µM*	3.7	2.91µM*	2.91µM*
